PfHsp90 yeast 2: reduces growth (ATP signal) of yeast expressing P. falciparum Hsp90; S. cerevisiae expressing PfHsp90, BacTiter-Glo ATP, 48 h; yeast lacking PDR1 and PDR3 efflux regulators; inhibition, % at 9.4 µM; 310,000 tested, 0.32% active;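 active means every replicate shows inhibition above about 80%, whatever the replicate mean, limit read from the data; inconclusive means mean inhibition reaches the set limit but some replicate falls short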;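 further: 0% = DMSO neutral controls and 100% = 20 µM radicicol positive controls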
TIM10 inh: inhibits growth of TIM10 yeast strain; inhibition, % at 10 µM; S. cerevisiae TIM10 strain growth, BacTiter-Glo luminescence, 24 h; 330,000 tested, 1.4% active; AID 463195;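 active means inhibition of 40% or more at the single tested concentration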;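 further: wild-type TIM10 isogenic control strain grown at permissive 25 °C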
SKKanGAS inh: blocks kanamycin growth of S. pyogenes SKKanGAS strain | BacTiter-Glo, 6 h | inhibition, % at 7.5 µM | 300,000 tested, 1.3% active | AID 1662;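 active means mean replicate score, as percent of positive control median, at least 50; inconclusive means mean below 50 but one replicate at or above 50; inactive means mean and every replicate below 50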;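 further: strain carries kanamycin resistance gene driven by streptokinase promoter and grows in 40 µg/ml kanamycin; loss of luminescence reflects streptokinase promoter inhibition or plain growth inhibition; 0% = median of DMSO wells and 100% = positive control at its reference dose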
tim10-1 inh: tim10-1 yeast growth inhibition; S. cerevisiae tim10-1 ts strain growth, BacTiter-Glo, 24 h; inhibition, % at 20 µM; 330,000 tested, 2.2% active;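 active means inhibition of at least 40%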;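 further: mutant grown at 25 °C; 0% = DMSO wells with yeast and 100% = wells holding no yeast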
tim23-1 inh: inhibits growth of tim23-1 mutant yeast; S. cerevisiae tim23-1 growth, BacTiter-Glo luminescence, 24 h; inhibition, % at 20 µM; 330,000 tested, 1.3% active;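 active means growth inhibition of the mutant yeast at or above 50%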;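 further: temperature-sensitive mutant grown at 25 °C; plate controls were DMSO-treated mutant yeast for no effect and medium wells lacking yeast for full effect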
V-ATPase pH: alters yeast V-ATPase proton transport; S. cerevisiae, pHLuorin cytosolic pH fluorescence; response, % at 10 µM; AID 504577; 350,000 tested, 0.37% active; in the data active means response mostly above about 7.3%, no sharp cut-off; inactive means mostly below about 5.4%; further: actives read high
tim10-1 confirm: tim10-1 yeast growth inhibition, confirmed; shares compounds with tim10-1 inh; S. cerevisiae tim10-1 ts strain growth, BacTiter-Glo, 24 h; inhibition, % at 20 µM; 7,400 tested, 56% active;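 active means inhibition of yeast growth at or above a set limit in either of two repeat tests at 20 µM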;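 further: tim10-1 mutant grown at permissive 25 °C to find synthetic lethal compounds; 0% = DMSO yeast wells and 100% = medium wells without yeast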
TIM10 conf: TIM10 yeast growth inhibition, confirmed. AID 463215. S. cerevisiae tim10 strain growth, BacTiter-Glo luminescence, 24 h. inhibition, % at 10 µM. 4,600 tested, 63% active. shares compounds with TIM10 inh;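 active means inhibition of yeast growth at or above a set limit in either of two replicates at 10 µM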;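 further: this counterscreen used the strain with wild-type TIM10; 0% = yeast with DMSO and 100% = medium wells lacking yeast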
tim23-1 conf: confirmation of tim23-1 mutant yeast growth inhibitors; shares compounds with tim23-1 inh; S. cerevisiae tim23-1 growth, BacTiter-Glo luminescence, 24 h; inhibition, % at 20 µM; 4,400 tested, 83% active; AID 463218;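 active means inhibition above about 39% in either of two replicate wells at 20 µM, limit read from the data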;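 further: temperature-sensitive tim23-1 mutant grown at 25 °C; 0% = DMSO wells with yeast and 100% = medium wells without yeast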
An asterisk follows results filed as active. Sampled rows, rich in hits. Any-hit rate of the full collection: about 4.6%.

For Cc1ccc(NC(=O)Cn2cnc3c(nnn3Cc3ccc(F)cc3)c2=O)cc1 the results were PfHsp90 yeast 2 -5, TIM10 inh -2, SKKanGAS inh -29, tim10-1 inh 7, tim23-1 inh 0 and V-ATPase pH 1.
For COc1cccc(NC=C2C(=O)OC3(CCCCC3)OC2=O)c1 the results were PfHsp90 yeast 2 -6, TIM10 inh 58*, SKKanGAS inh 4, tim10-1 inh 66*, tim23-1 inh 74*, V-ATPase pH 7, tim10-1 confirm 70*, TIM10 conf 72* and tim23-1 conf 74*.
CCc1nc(N)c(C#N)c(-c2ccncc2)c1C was read as TIM10 inh -16, SKKanGAS inh 5, tim10-1 inh 15, tim23-1 inh 15 and V-ATPase pH 1.
For NNc1nc(-c2ccccc2)c2cc(Cl)ccc2n1 the results were PfHsp90 yeast 2 9, TIM10 inh 48*, SKKanGAS inh 47, tim10-1 inh 54*, tim23-1 inh 63*, V-ATPase pH -2, tim10-1 confirm 32*, TIM10 conf 24 and tim23-1 conf 52*.
Screening COC1=C(C)C(O)=C(C(=O)/C=C/c2ccccc2)C(=O)C1(C)C returned PfHsp90 yeast 2 20, TIM10 inh 18, SKKanGAS inh -3, tim10-1 inh 44*, tim23-1 inh 57*, V-ATPase pH -2, tim10-1 confirm 21 and tim23-1 conf 48*.
`CCCc1cc(-c2nc(-c3ccc(Br)cc3)cs2)ccn1` gave PfHsp90 yeast 2 -36, TIM10 inh 24, SKKanGAS inh 7, tim10-1 inh 33, tim23-1 inh 32 and V-ATPase pH -2.
O=C(OCn1ncc(Cl)c(Cl)c1=O)c1ccc(C(F)(F)F)cc1 was read as PfHsp90 yeast 2 52, TIM10 inh 42*, SKKanGAS inh 5, tim10-1 inh 75*, tim23-1 inh 78*, V-ATPase pH 4, tim10-1 confirm 74*, TIM10 conf 41* and tim23-1 conf 79*.
Screening Oc1c(Br)cc(Br)cc1C=NCc1ccc(F)cc1 returned PfHsp90 yeast 2 99*, TIM10 inh 19, SKKanGAS inh 8, tim10-1 inh 51*, tim23-1 inh 79*, V-ATPase pH -5, tim10-1 confirm 17 and tim23-1 conf 85*.
For CS(=O)(=O)N1CCC(C(=O)Nc2ccc(Cl)cc2Cl)CC1 the results were V-ATPase pH 0.
Screening COc1ccc(S(=O)(=O)/N=C2/NC(=O)/C(=C\c3cc(OC)c(OC)cc3[N+](=O)[O-])S2)cc1 returned PfHsp90 yeast 2 -65, TIM10 inh 0, SKKanGAS inh 19, tim10-1 inh 10, tim23-1 inh 5 and V-ATPase pH -3.
S=c1[nH]nc(C2CCCCC2)n1/N=C/c1ccccc1Br was read as PfHsp90 yeast 2 -16, TIM10 inh 35, SKKanGAS inh 16, tim10-1 inh 42*, tim23-1 inh 52*, V-ATPase pH 1, tim10-1 confirm 26 and tim23-1 conf 63*.
Screening O=C(N/N=C/c1c(Cl)cccc1Cl)c1cccc(F)c1 returned PfHsp90 yeast 2 -18, TIM10 inh 2, SKKanGAS inh 0, tim10-1 inh 13, tim23-1 inh 13 and V-ATPase pH 2.
Cc1ccc(/C(N)=N/OC(=O)COc2cccc3ccccc23)cc1 was read as V-ATPase pH 2.
CCN(CC)c1ccc(/C=N/NC(=S)NCc2ccco2)cc1 was read as PfHsp90 yeast 2 -4, TIM10 inh 46*, SKKanGAS inh -13, tim10-1 inh 42*, tim23-1 inh 51*, V-ATPase pH 1, tim10-1 confirm 34*, TIM10 conf -4 and tim23-1 conf 40*.
Oc1ccc(Oc2ccc3c(C(F)(F)F)cc(C(F)(F)F)nc3n2)cc1 was read as PfHsp90 yeast 2 -2, TIM10 inh 43*, SKKanGAS inh -2, tim10-1 inh 40*, tim23-1 inh 56*, V-ATPase pH 0, tim10-1 confirm 25, TIM10 conf 13 and tim23-1 conf 49*.
`O=C(C[n+]1cn(C(F)F)c2ccccc21)c1ccc(Br)cc1` gave PfHsp90 yeast 2 -5, TIM10 inh 72*, SKKanGAS inh 1, tim10-1 inh 64*, tim23-1 inh 55*, V-ATPase pH 5, tim10-1 confirm 65*, TIM10 conf 65* and tim23-1 conf 27.
Screening CC(=O)NC(Cc1ccccc1)C(=O)N1CCN(C(=O)c2ccco2)CC1 (stereo not drawn) returned PfHsp90 yeast 2 16, TIM10 inh -18, SKKanGAS inh -3, tim10-1 inh 6, tim23-1 inh -1 and V-ATPase pH -5.
COC(=O)c1ccc(OC(C)C(=O)c2ccc(C)cc2)cc1 (stereo not drawn) was read as PfHsp90 yeast 2 42, TIM10 inh 1, SKKanGAS inh -12, tim10-1 inh 0, tim23-1 inh 24 and V-ATPase pH 1.
CCOc1ccc(N(CC(=O)NC2CCCCC2)C(=O)CCCC(=O)Nc2ccccn2)cc1 was read as PfHsp90 yeast 2 23, TIM10 inh 8, SKKanGAS inh 0, tim10-1 inh -16, tim23-1 inh 10 and V-ATPase pH 1.
`O=C(NCC(c1ccco1)N1CCCC1)c1ccc(Cl)c(S(=O)(=O)N2CCc3ccccc32)c1` (stereo not drawn) gave TIM10 inh 8, tim10-1 inh 7, tim23-1 inh 20 and V-ATPase pH 13.
For O=C(CNc1ccc(Br)cc1)NC(=O)NC1CCCCC1 the results were PfHsp90 yeast 2 -21, TIM10 inh 26, tim10-1 inh 48*, tim23-1 inh 59*, V-ATPase pH 6, tim10-1 confirm 37* and tim23-1 conf 37.
`Cc1cc[n+](C2=C([O-])c3ccccc3C(=O)/C2=N\S(=O)(=O)c2cccs2)cc1C` gave PfHsp90 yeast 2 -6, TIM10 inh 1, SKKanGAS inh 19, tim10-1 inh 13, tim23-1 inh 13 and V-ATPase pH 3.
For O=C(COc1cccc(NC(=O)c2ccco2)c1)c1ccc(F)cc1 the results were PfHsp90 yeast 2 39, TIM10 inh 47*, tim10-1 inh 42*, tim23-1 inh 55*, V-ATPase pH 19*, tim10-1 confirm 32*, TIM10 conf 48* and tim23-1 conf 71*.
`CC(C)(C)OC(=O)NCCCCCO` gave PfHsp90 yeast 2 -13, TIM10 inh 7, tim10-1 inh 4, tim23-1 inh 14 and V-ATPase pH -2.

High-throughput results deposited in PubChem by several laboratories.
